“And” between values parts separate entries of the source, which are not always exact repeats. Identical values can stand only once. More than one record can exist for a structure, and the calls need not agree. The source made the active and inactive calls. Rule for the calls, unless noted: active = hit-call score of the fitted dose curve at least 0.9, where 1 is the maximum; inactive = score below 0.9.

Read-out in assay [1]: Protein phosphatase 2A (PPP2R4), PTPA (gene 5524)
Kind of assay: LTEA_HepaRG_PPP2R4: Life Technologies and Expression Analysis (LTEA) Assay for Protein phosphatase 2A (PPP2R4) using HepaRG (AID 2283522). To be noted: mRNA level, 48 h; actives raise or lower the signal. Summed up: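 Expression was quantified by Fluidigm qRT-PCR normalised to three housekeeping genes after 48 h treatment. Human HepaRG cells received an 8-point series from 100 µM downward by half-logs, in duplicate with 0.5% DMSO vehicle and 1 mM phenobarbital as induction control.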

Read-out in assay [2]: Phosphatase and tensin (PTEN), PTEN (gene 5728)
Kind of assay: LTEA_HepaRG_PTEN: Life Technologies and Expression Analysis (LTEA) Assay for Phosphatase and tensin (PTEN) using HepaRG (AID 2283523). To be noted: mRNA level, 48 h; actives raise or lower the signal. Summed up: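 HepaRG, 48 h exposure, 8-pt half-log series from 100 uM top, 0.5% DMSO vehicle, duplicates. Readout: Fluidigm qRT-PCR of PTEN transcript; housekeeping normalization (ACTB, GAPDH, POLR2A). Gain or loss fitted relative to DMSO baseline.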

Read-out in assay [3]: solute carrier (SLC22A1), SLC22A1 (gene 6580)
Kind of assay: LTEA_HepaRG_SLC22A1: Life Technologies and Expression Analysis (LTEA) Assay for solute carrier (SLC22A1) using HepaRG (AID 2283524).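 For AC50: differentiated human HepaRG liver cells in serum-free induction medium.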 To be noted: mRNA level, 48 h; actives raise or lower the signal. Summed up: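 qRT-PCR readout (TaqMan, Fluidigm arrays) of SLC22A1 transcript, normalized to three housekeeping genes; bidirectional curve fit relative to 0.5% DMSO vehicle. Differentiated human HepaRG cells, 48 h chemical exposure, top concentration 100 uM, half-log steps, eight points.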

Read-out in assay [4]: Pyruvate Dehydrogenase Kinase 4 (PDK4), PDK4 (gene 5166)
Kind of assay: LTEA_HepaRG_PDK4: Life Technologies and Expression Analysis (LTEA) Assay for Pyruvate Dehydrogenase Kinase 4 (PDK4) using HepaRG (AID 2283525). To be noted: mRNA level, 48 h; actives raise or lower the signal. The essentials: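 HepaRG (human liver line), 48 h chemical exposure, 8-pt half-log CRC top 100 uM, 0.5% DMSO vehicle, duplicates. Readout: TaqMan qRT-PCR of PDK4 mRNA, housekeeping-normalized; gain/loss fit relative to DMSO baseline.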

Read-out in assay [5]: NAD(P)H dehydrogenase [quinone] 1 (NQO1), NQO1 (gene 1728)
In words: LTEA_HepaRG_NQO1: Life Technologies and Expression Analysis (LTEA) Assay for NAD(P)H dehydrogenase [quinone] 1 (NQO1) using HepaRG (AID 2283526). To be noted: mRNA level, 48 h; actives raise or lower the signal. The essentials: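 NQO1 transcript induction or loss measured by TaqMan qRT-PCR, referenced to three housekeeping genes and fitted bidirectionally against 0.5% DMSO. HepaRG cultures exposed 48 h, duplicate, eight-point half-log series, top 100 uM.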

Read-out in assay [6]: Nuclear factor erythroid 2-related factor 2 (Homo sapiens) (UniProt Q16236)
Kind of assay: LTEA_HepaRG_NFE2L2: Life Technologies and Expression Analysis (LTEA) Assay for Nuclear factor erythroid 2-related factor 2 (NFE2L2) Transcription Factor using HepaRG (AID 2283527).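 Note: TaqMan qRT-PCR transcript level normalised to ACTB GAPDH and POLR2A housekeeping genes.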 To be noted: mRNA level, 48 h; actives raise or lower the signal. The essentials:
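HepaRG, 48 h dosing, 8-pt half-log series from 100 uM in 0.5% DMSO, duplicates. Read-out: NFE2L2 mRNA by qRT-PCR (ACTB/GAPDH/POLR2A normalization). Bidirectional curve fit vs DMSO baseline.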

Read-out in assay [7]: succinate dehydrogenase complex iron sulfur subunit B (SDHB), SDHB (gene 6390)
Kind of assay: LTEA_HepaRG_SDHB: Life Technologies and Expression Analysis (LTEA) Assay for succinate dehydrogenase complex iron sulfur subunit B (SDHB) using HepaRG (AID 2283528). To be noted: mRNA level, 48 h; actives raise or lower the signal. Summed up: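 HepaRG cells (~100,000/well, plated 48 h) exposed in duplicate for 48 h in serum-free induction medium to 8-point half-log series from 100 uM in 0.5% DMSO; mRNA by qRT-PCR normalised to ACTB, GAPDH, POLR2A; bidirectional fit versus DMSO.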

Read-out in assay [8]: Signal transducer and activator of transcription 3 (Homo sapiens) (UniProt P40763)
Kind of assay: LTEA_HepaRG_STAT3: Life Technologies and Expression Analysis (LTEA) Assay for Signal transducer and activator of transcription (STAT3) using HepaRG (AID 2283529). To be noted: mRNA level, 48 h; actives raise or lower the signal. The essentials:
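HepaRG, 48 h exposure, 8-pt half-log series (top 100 uM), 0.5% DMSO vehicle, duplicates. Readout: STAT3 transcript by Fluidigm qRT-PCR, housekeeping-normalized; bidirectional fit vs DMSO baseline.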

Read-out in assay [9]: solute carrier (SLCO1B1), SLCO1B1 (gene 10599)
In words: LTEA_HepaRG_SLCO1B1: Life Technologies and Expression Analysis (LTEA) Assay for solute carrier (SLCO1B1) using HepaRG (AID 2283530). To be noted: mRNA level, 48 h; actives raise or lower the signal. Summed up:
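HepaRG, serum-free induction medium, 48 h dosing, 8-pt half-log from 100 uM, 0.5% DMSO vehicle, duplicates. Readout: SLCO1B1 mRNA, qRT-PCR, ACTB/GAPDH/POLR2A normalization; up or down fit vs DMSO.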

Read-out in assay [10]: Transforming Growth Factor (TGFA), TGFA (gene 7039)
Kind of assay: LTEA_HepaRG_TGFA: Life Technologies and Expression Analysis (LTEA) Assay for Transforming Growth Factor (TGFA) using HepaRG (AID 2283532). To be noted: mRNA level, 48 h; actives raise or lower the signal. Summed up:
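qRT-PCR read-out of TGFA transcript, normalized to three housekeeping genes, fitted bidirectionally against 0.5% DMSO baseline. Human HepaRG cultures received chemicals for 48 h at eight half-log concentrations, top 100 uM.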

Read-out in assay [11]: Transforming Growth Factor (TGFB1), TGFB1 (gene 7040)
In words: LTEA_HepaRG_TGFB1: Life Technologies and Expression Analysis (LTEA) Assay for Transforming Growth Factor (TGFB1) Transporter using HepaRG (AID 2283533). To be noted: mRNA level, 48 h; actives raise or lower the signal. The essentials:
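HepaRG, 48 h post-plating, switched to serum-free induction medium; chemicals 100 uM top, half-log, 8 pts, 0.5% DMSO, dup; 48 h exposure; RNA → Fluidigm TaqMan qRT-PCR; norm ACTB/GAPDH/POLR2A; bidirectional fit vs DMSO.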

Read-out in another assay: TIMP1, TIMP1 (gene 7076)
Kind of assay: LTEA_HepaRG_TIMP1: Life Technologies and Expression Analysis (LTEA) Assay for TIMP1 using HepaRG (AID 2283534). To be noted: mRNA level, 48 h; actives raise or lower the signal. The essentials:
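Readout is TIMP1 mRNA level measured by qRT-PCR and normalized to three housekeeping genes. Human HepaRG cells were treated for 48 h in duplicate at eight concentrations up to 100 uM (0.5% DMSO); gain or loss fitted against DMSO.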

Read-out in assay [12]: Tumor necrosis factor receptor 1 (TNFRSF1A), TNFRSF1A (gene 7132)
Kind of assay: LTEA_HepaRG_TNFRSF1A: Life Technologies and Expression Analysis (LTEA) Assay for Tumor necrosis factor receptor 1 (TNFRSF1A) using HepaRG (AID 2283535). To be noted: mRNA level, 48 h; actives raise or lower the signal. Summed up:
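Read-out is TNFRSF1A transcript level by TaqMan qRT-PCR, normalized to three housekeeping genes, scored as gain or loss of signal versus 0.5% DMSO. Human HepaRG cells received test chemicals for 48 h at up to 100 uM (half-log series).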

Read-out in assay [13]: Thyroid Hormone Responsive (THRSP), THRSP (gene 7069)
In words: LTEA_HepaRG_THRSP: Life Technologies and Expression Analysis (LTEA) Assay for Thyroid Hormone Responsive (THRSP) using HepaRG (AID 2283536). To be noted: mRNA level, 48 h; actives raise or lower the signal. The essentials:
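qRT-PCR read-out (Fluidigm TaqMan), housekeeping-normalized (ACTB/GAPDH/POLR2A). HepaRG, 48 h chemical exposure, 8-pt half-log series from 100 uM in 0.5% DMSO, duplicates. Bidirectional curve fit vs 0.5% DMSO baseline.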

Read-out in assay [14]: UDP glucuronosyltransferase (UGT1A1), UGT1A1 (gene 54658)
Kind of assay: LTEA_HepaRG_UGT1A1: Life Technologies and Expression Analysis (LTEA) Assay for UDP glucuronosyltransferase (UGT1A1) using HepaRG (AID 2283538). To be noted: mRNA level, 48 h; actives raise or lower the signal. Summed up: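 UGT1A1 transcript level, measured by qRT-PCR with three housekeeping genes for normalization, after 48 h treatment of human HepaRG cells (0.5% DMSO, duplicates, up to 100 uM, half-log steps, 8 points). Curves fit both directions against DMSO baseline.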

Read-out in assay [15]: UDP glucuronosyltransferase (UGT1A6), UGT1A6 (gene 54578)
Kind of assay: LTEA_HepaRG_UGT1A6: Life Technologies and Expression Analysis (LTEA) Assay for UDP glucuronosyltransferase (UGT1A6) using HepaRG (AID 2283539). To be noted: mRNA level, 48 h; actives raise or lower the signal. Summed up:
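HepaRG, 48 h post-plating switch to serum-free induction medium; chemical 48 h, 100 uM top, half-log x8, duplicate, 0.5% DMSO. Phenobarbital 1mM induction control. UGT1A6 mRNA by TaqMan qRT-PCR; gain/loss fit vs DMSO.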

Assay [16] in a line: LTEA_HepaRG_LDH_cytotoxicity: Cytotoxicity Assessment in the Life Technologies and Expression Analysis (LTEA) Assay (AID 2283563; active = hit-call score of the fitted dose curve at least 0.9, where 1 is the maximum;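 for AC50: LDH activity released into spent culture medium as a marker of cell death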). The essentials:
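Cells were thawed and plated for 48 h. Medium was then replaced with serum-free induction medium. Chemicals (8 half-log points, maximum 100 uM, 0.5% DMSO) were added in duplicate for 48 h, after which spent medium was assayed for LDH.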

Read-out in assay [17]: Cellular tumor antigen p53 (Homo sapiens) (UniProt P04637)
Kind of assay: LTEA_HepaRG_TP53: Life Technologies and Expression Analysis (LTEA) Assay for Tumor Protein P53 (TP53) using HepaRG (AID 2283537). To be noted: mRNA level, 48 h; actives raise or lower the signal. Summed up:
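Differentiated HepaRG cells in serum-free induction medium exposed 48 h in duplicate to 8 half-log concentrations, top 100 uM, 0.5% DMSO. TP53 mRNA by TaqMan qRT-PCR (Fluidigm), normalized to ACTB, GAPDH, POLR2A; fitted bidirectionally versus DMSO.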

Read-out in assay [18]: X-box binding protein 1 (XBP1), XBP1 (gene 7494)
Kind of assay: LTEA_HepaRG_XBP1: Life Technologies and Expression Analysis (LTEA) Assay for X-box binding protein 1 (XBP1) using HepaRG (AID 2283540). To be noted: mRNA level, 48 h; actives raise or lower the signal. Summed up: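 Transcript levels of XBP1, measured by qRT-PCR and normalised to three housekeeping genes, were fitted bidirectionally relative to 0.5% DMSO controls. Human HepaRG cells received eight-point half-log dilutions from 100 uM for 48 h.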

Read-out in assay [19]: sulfotransferase 2A1 (SULT2A1), SULT2A1 (gene 6822)
Kind of assay: LTEA_HepaRG_SULT2A1: Life Technologies and Expression Analysis (LTEA) Assay for sulfotransferase 2A1 (SULT2A1) using HepaRG (AID 2283531). To be noted: mRNA level, 48 h; actives raise or lower the signal. The essentials: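 Transcript levels of SULT2A1, quantified by qRT-PCR and normalized to three housekeeping genes, serve as the readout. Human HepaRG cultures receive test chemicals for 48 h at up to 100 uM in half-log steps, with 0.5% DMSO vehicle.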

Chain of Cellular tumor antigen p53 (Homo sapiens) (P04637 whole entry, looked up): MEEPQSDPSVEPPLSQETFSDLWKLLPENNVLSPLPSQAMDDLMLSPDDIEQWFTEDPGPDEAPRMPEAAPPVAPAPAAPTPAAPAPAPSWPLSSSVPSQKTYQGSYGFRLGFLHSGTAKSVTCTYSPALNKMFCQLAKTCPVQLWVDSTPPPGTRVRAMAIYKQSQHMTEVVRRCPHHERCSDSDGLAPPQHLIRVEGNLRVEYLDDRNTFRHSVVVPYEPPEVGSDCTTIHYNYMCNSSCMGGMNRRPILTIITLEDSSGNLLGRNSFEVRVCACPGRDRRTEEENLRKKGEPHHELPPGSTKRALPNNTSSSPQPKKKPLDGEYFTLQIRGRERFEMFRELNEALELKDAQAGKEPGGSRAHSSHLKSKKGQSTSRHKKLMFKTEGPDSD
Chain of Signal transducer and activator of transcription 3 (Homo sapiens) (P40763 whole entry, looked up): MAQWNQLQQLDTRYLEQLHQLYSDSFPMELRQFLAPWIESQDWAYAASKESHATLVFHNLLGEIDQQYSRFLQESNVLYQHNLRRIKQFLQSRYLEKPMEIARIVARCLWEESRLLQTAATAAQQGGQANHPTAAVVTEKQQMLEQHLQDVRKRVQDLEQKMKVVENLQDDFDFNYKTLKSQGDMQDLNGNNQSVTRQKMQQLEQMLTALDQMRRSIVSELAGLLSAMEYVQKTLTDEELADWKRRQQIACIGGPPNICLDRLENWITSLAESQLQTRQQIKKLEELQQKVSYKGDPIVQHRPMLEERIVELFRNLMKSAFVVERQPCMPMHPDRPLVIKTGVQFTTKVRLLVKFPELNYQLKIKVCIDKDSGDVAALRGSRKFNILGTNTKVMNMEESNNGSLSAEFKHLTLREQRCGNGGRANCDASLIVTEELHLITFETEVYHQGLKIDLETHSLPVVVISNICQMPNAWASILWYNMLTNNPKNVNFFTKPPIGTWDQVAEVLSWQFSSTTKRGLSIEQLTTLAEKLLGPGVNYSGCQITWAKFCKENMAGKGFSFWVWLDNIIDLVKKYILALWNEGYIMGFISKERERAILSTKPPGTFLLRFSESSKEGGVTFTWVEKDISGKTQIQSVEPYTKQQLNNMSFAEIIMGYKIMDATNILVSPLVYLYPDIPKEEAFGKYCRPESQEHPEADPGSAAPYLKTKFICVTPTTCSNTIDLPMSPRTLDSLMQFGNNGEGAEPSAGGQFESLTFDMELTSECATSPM
Chain of Nuclear factor erythroid 2-related factor 2 (Homo sapiens) (Q16236 whole entry, looked up): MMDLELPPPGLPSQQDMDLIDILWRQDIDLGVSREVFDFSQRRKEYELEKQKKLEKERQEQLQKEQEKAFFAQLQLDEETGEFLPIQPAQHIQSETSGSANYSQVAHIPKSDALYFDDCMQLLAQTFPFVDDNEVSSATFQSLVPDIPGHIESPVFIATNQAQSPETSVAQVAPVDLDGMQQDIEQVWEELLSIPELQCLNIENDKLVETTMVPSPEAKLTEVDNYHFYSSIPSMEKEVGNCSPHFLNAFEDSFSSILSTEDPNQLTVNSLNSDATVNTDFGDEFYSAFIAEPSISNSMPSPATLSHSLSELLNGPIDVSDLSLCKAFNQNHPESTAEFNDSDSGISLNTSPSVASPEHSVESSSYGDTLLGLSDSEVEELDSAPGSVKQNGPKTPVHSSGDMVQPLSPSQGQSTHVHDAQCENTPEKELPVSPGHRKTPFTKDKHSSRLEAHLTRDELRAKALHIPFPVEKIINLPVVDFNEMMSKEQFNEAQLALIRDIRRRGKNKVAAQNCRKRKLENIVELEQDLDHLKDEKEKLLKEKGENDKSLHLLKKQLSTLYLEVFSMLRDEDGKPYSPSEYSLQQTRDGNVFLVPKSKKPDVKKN

For `C#CCN1C(=O)COc2cc(F)c(N3C(=O)C4=C(CCCC4)C3=O)cc21`, the molecule was called inactive in assay [1], in assay [2], in assay [3], in assay [4], in assay [5] and in assay [6]. Besides, the outcome in assay [7] was “inactive”; in [8], “inactive”; in assay [9] it was “inactive”; in assay [10] it was “inactive”; in [11], “inactive”; with TIMP1, TIMP1 (gene 7076) it was “inactive”. For the same molecule, the molecule was called inactive in assay [12], in [13], in assay [15] and in [16]. Besides, in [14], the AC50 was 1.95 µM (active).

As for `CC(C)OC(=O)Nc1cccc(Cl)c1`, the outcome in [1], in [3], in assay [4], in assay [5], in assay [6] and in [7] was inactive. In addition, the outcome is “inactive” in [8]; “inactive” in assay [9]; “inactive” in [10]; “inactive” in assay [11]; “inactive” with TIMP1, TIMP1 (gene 7076); “inactive” in assay [13]. For the same molecule, the molecule was classed as inactive in [17], in assay [14], in [18] and in assay [16]. Moreover, the AC50 in assay [12] is 50 µM (active).

As for `Oc1cc(Cl)ccc1Oc1ccc(Cl)cc1Cl`, the molecule was called inactive in [1], in assay [3], in assay [4], in [5], in assay [6] and in [7]. Besides, the outcome in assay [8] is “inactive”; in [9] it was “inactive”; in [19] it was “inactive”; in assay [10], “inactive”; in assay [11], “inactive”; with TIMP1, TIMP1 (gene 7076), “inactive”. Besides, the molecule was classed as inactive in assay [13], in [17] and in assay [14]. Also, the half-maximal activity concentration (AC50) in [3] is 86 µM (active); in assay [4], 82 µM (active) and 88.4 µM (active); with TIMP1, TIMP1 (gene 7076), 10.1 µM (active); in [13], 94.7 µM (active); in [16] it was 78.6 µM (active) and 78.2 µM (active) and 78 µM (active).

For orientation: AC50 means the concentration at which the activity in the assay is half-maximal.

The record behind these values is PubChem BioAssay (EPA / NIEHS).
